From the supplement of paper PMC10515830
Structures can show the parent of a compound that is named as a salt.

Experiments:
Settings in all cases: 10 µM; exposure time 6 h
[1] = test system: Danio rerio larvae (5 dpf); assay: difference in excitability vs DMSO (percentage points); higher = more excitable than DMSO
Procedure, shortened: (§1)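 Wild-type 5 dpf zebrafish larvae in 96-well plates were given 100 µL egg water containing library compound at 10 µM final for 6 h. After 3 h of exposure, plates at 28.5 ℃ were photographed every 6 s during a 3-h programme of moving lines and 100 ms, 400Hz tones. Z-LaP Tracker (a DeepLabCut model) quantified each behaviour, averaged over 48 larvae per compound. Values are the compound mean minus the DMSO-vehicle control, in percentage points.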

[2] = test system: Danio rerio larvae (5 dpf); assay: difference in startle response vs DMSO (percentage points); higher = stronger startle than DMSO
Procedure, shortened: as §1

[3] = test system: Danio rerio larvae (5 dpf); assay: difference in activity during first hour vs DMSO (percentage points); higher = more activity than DMSO
Procedure, shortened: as §1

[4] = test system: Danio rerio larvae (5 dpf); assay: difference in habituation to acoustic stimuli vs DMSO (percentage points); higher = more habituation than DMSO
Procedure, shortened: as §1

[5] = test system: Danio rerio larvae (5 dpf); assay: difference in combined optomotor response to red, green and blue moving lines vs DMSO (percentage points); higher = stronger optomotor response than DMSO
Procedure, shortened: as §1

| SMILES | difference in excitability [1] | difference in startle response [2] | difference in activity during first hour [3] | difference in habituation to acoustic stimuli [4] | difference [5] |
| --- | --- | --- | --- | --- | --- |
| CC(C)OC(=O)[C@H](C)N[P@](=O)(OC[C@H]1O[C@@H](n2ccc(=O)[nH]c2=O)[C@](C)(F)[C@@H]1O)Oc1ccccc1 | -3.58 | -4.12 | 10 | 1.16 | 6.56 |
| CCCSc1nc(N[C@@H]2C[C@H]2c2ccc(F)c(F)c2)c2nnn([C@@H]3C[C@H](OCCO)[C@@H](O)[C@H]3O)c2n1 [Ticagrelor] | 4.33 | 1.19 | 2.64 | 1.79 | 9.27 |
| CC(=O)[C@@]1(O)CC[C@H]2[C@@H]3C[C@H](C)C4=CC(=O)C=C[C@]4(C)[C@@]3(F)[C@@H](O)C[C@@]21C [Fluorometholone] | 5.46 | 1.23 | -2.26 | 4.02 | 1.57 |
| Cc1c2oc3c(C)ccc(C(=O)N[C@@H]4C(=O)N[C@H](C(C)C)C(=O)N5CCC[C@H]5C(=O)N(C)CC(=O)N(C)[C@@H](C(C)C)C(=O)O[C@@H]4C)c3nc-2c(C(=O)N[C@@H]2C(=O)N[C@H](C(C)C)C(=O)N3CCC[C@H]3C(=O)N(C)CC(=O)N(C)[C@@H](C(C)C)C(=O)O[C@@H]2C)c(N)c1=O [Actinomycin D] | 5.1 | -6.8 | 6.02 | 4.18 | -0.162 |
| Cn1ccnc1S [Methimazole] | -1.48 | 3.48 | -0.609 | 0.155 | 3.45 |
| Cl.N=C(N)NCCC[C@H](N)C(=O)O [L-Arginine (hydrochloride)] | 4.03 | -4.09 | 10.1 | 2.29 | 0.624 |
| O=C(O)CCc1nc(-c2ccccc2)c(-c2ccccc2)o1 [Oxaprozin] | 17.9 | -7.37 | 3.28 | -4.84 | -6.06 |
| C=C(c1ccc(C(=O)O)cc1)c1cc2c(cc1C)C(C)(C)CCC2(C)C [Bexarotene] | 7.21 | 1.4 | -13.5 | -4.93 | -11 |
| CCCCc1nc(Cl)c(CO)n1Cc1ccc(-c2ccccc2-c2nnn[nH]2)cc1 [Losartan (potassium salt)] | 3.08 | 0.6 | 6.85 | -4.35 | -1.12 |
| Cc1nccn1CC1CCc2c(c3ccccc3n2C)C1=O (stereo not given) [Ondansetron (hydrochloride hydrate)] | 12.1 | -1.85 | 6.77 | -3.59 | 4.66 |
| C#Cc1cccc(Nc2ncnc3cc(OCCOC)c(OCCOC)cc23)c1 [Erlotinib] | 4.3 | -6.74 | -6.91 | -0.321 | -4.8 |
| Cn1nnc(-c2ccc(-c3ccc(N4C[C@H](COP(=O)(O)O)OC4=O)cc3F)cn2)n1 [Tedizolid Phosphate] | -1.24 | 8.42 | 3.68 | 2.23 | 0.136 |
| C[n+]1ccccc1/C=N/O [Pralidoxime (chloride)] | 1.97 | -3.28 | 6.01 | 2.57 | 1.74 |
| C[C@]12CC[C@@H]3c4ccc(O)cc4C[C@@H](CCCCCCCCC[S+]([O-])CCCC(F)(F)C(F)(F)F)[C@H]3[C@@H]1CC[C@@H]2O (stereo not given in full) [Fulvestrant] | 1.25 | 0.684 | -0.447 | 1.81 | 1.43 |
| COc1ccccc1OCC(O)CN1CCN(CC(=O)Nc2c(C)cccc2C)CC1 (stereo not given) [Ranolazine (hydrochloride)] | 14.6 | -5.16 | 4.7 | 3.56 | 2.81 |
| C[C@@H](NCCCc1cccc(C(F)(F)F)c1)c1cccc2ccccc12 [Cinacalcet (hydrochloride)] | -1.68 | 0.605 | 10.2 | -9.83 | -16.5 |
| CCCCCN(C)CCC(O)(P(=O)(O)O)P(=O)(O)O [Ibandronate (sodium hydrate)] | -4.51 | 1.53 | -2.16 | 7.06 | -0.0828 |
| CO[C@H]1/C=C/O[C@@]2(C)Oc3c(C)c(O)c4c(c3C2=O)C2=NC3(CCN(CC(C)C)CC3)NC2=C(NC(=O)/C(C)=C\C=C\[C@H](C)[C@H](O)[C@@H](C)[C@@H](O)[C@@H](C)[C@H](OC(C)=O)[C@@H]1C)C4=O [Rifabutin] | 10.6 | -5.26 | 2.31 | 3.31 | 3.55 |
| CCOc1cc([C@@H](CS(C)(=O)=O)N2C(=O)c3cccc(NC(C)=O)c3C2=O)ccc1OC [Apremilast] | 0.408 | 3.1 | -6.82 | -0.561 | -3.01 |
| CNC(=O)c1ccccc1Sc1ccc2c(/C=C/c3ccccn3)n[nH]c2c1 [Axitinib] | 4.07 | 1.36 | -1.06 | -0.505 | 6.84 |
| C#CCC(Cc1cnc2nc(N)nc(N)c2n1)c1ccc(C(=O)N[C@@H](CCC(=O)O)C(=O)O)cc1 (stereo not given in full) [Pralatrexate] | 7.8 | 7.47 | 0.4 | 4.28 | 4.2 |

| SMILES | difference in excitability [1] | difference in startle response [2] | difference in activity during first hour [3] | difference in habituation to acoustic stimuli [4] | difference [5] |
| --- | --- | --- | --- | --- | --- |
| CCC(=O)O[C@]1(C(=O)CCl)[C@@H](C)C[C@H]2[C@@H]3C[C@H](F)C4=CC(=O)C=C[C@]4(C)[C@@]3(F)[C@@H](O)C[C@@]21C [Halobetasol Propionate] | 12.1 | 1.54 | 3.96 | -4.09 | 3.99 |
| COc1cc2c(cc1OC)C(=O)C(CC1CCN(Cc3ccccc3)CC1)C2 (stereo not given) [Donepezil] | 12 | -0.487 | -0.402 | -0.748 | -2.38 |
| CC(CCc1ccccc1)NCC(O)c1ccc(O)c(C(N)=O)c1 (stereo not given) [Labetalol (hydrochloride)] | 3.49 | 0.137 | 5.09 | 3.73 | -2.36 |
| Nc1nc(=O)n([C@@H]2CS[C@H](CO)O2)cc1F [Emtricitabine] | 1.12 | -4.62 | 11.4 | 4.83 | 7.06 |
| C=CC1=C(C(=O)O)N2C(=O)[C@@H](NC(=O)/C(=N\OCC(=O)O)c3csc(N)n3)[C@H]2SC1 [Cefixime] | -0.725 | -0.605 | 11.6 | 8.39 | 10.8 |
| CC(=O)O[C@]1(C(C)=O)CC[C@H]2[C@@H]3C[C@H](C)C4=CC(=O)CC[C@]4(C)[C@H]3CC[C@@]21C [Medroxyprogesterone 17-acetate] | 9.28 | -1.88 | -1.67 | -11.4 | -9.37 |
| CCCCCCCC(=O)N[C@H](CN1CCCC1)[C@H](O)c1ccc2c(c1)OCCO2 [Eliglustat (hemitartrate)] | 10.1 | -3.5 | 7.49 | 7.96 | 7.51 |
| NC(=O)C(c1ccccc1)(c1ccccc1)[C@@H]1CCN(CCc2ccc3c(c2)CCO3)C1 [Darifenacin (hydrobromide)] | 15.5 | -9.95 | -4.6 | -3.27 | -6.74 |
| CNC(=O)c1cc(Oc2ccc(NC(=O)Nc3ccc(Cl)c(C(F)(F)F)c3)cc2)ccn1 [Sorafenib] | 19.5 | -6.25 | -3.15 | -3.01 | -2.71 |
| Cc1nc(-c2ccc(OCC(C)C)c(C#N)c2)sc1C(=O)O [Febuxostat] | -0.635 | 0.974 | -3.02 | 3.9 | 5.26 |
| Nc1nc(=O)c2c([nH]1)NC[C@H](CNc1ccc(C(=O)N[C@@H](CCC(=O)O)C(=O)O)cc1)N2C=O [L-Folinic Acid (calcium salt)] | -3.02 | -0.777 | -9.87 | -0.456 | -0.774 |
| CC1=C(/C=C/C(C)=C/C=C/C(C)=C/C(=O)O)C(C)(C)CCC1 [all-trans Retinoic Acid] | 7.11 | -8.47 | -4.15 | -13.5 | 6.48 |
| O=C(O)Cc1ccccc1Nc1c(Cl)cccc1Cl [Diclofenac (sodium salt)] | 17.2 | -1.39 | 2.16 | -5.15 | 2.67 |
| CCCN[C@H]1CCc2nc(N)sc2C1 [(S)-Pramipexole (hydrochloride)] | 6.47 | -2.57 | -10.9 | 5.7 | 0.342 |
| N=C(N)NCCC[C@@H](NC(=O)[C@@H]1CCCN1C(=O)[C@@H]1CSSCCC(=O)N[C@@H](Cc2ccc(O)cc2)C(=O)N[C@@H](Cc2ccccc2)C(=O)N[C@@H](CCC(N)=O)C(=O)N[C@@H](CC(N)=O)C(=O)N1)C(=O)NCC(N)=O [Desmopressin (trifluoroacetate salt)] | 0.805 | -0.652 | 28.8 | -4.29 | 5.42 |
| CN(CCOc1ccc(NS(C)(=O)=O)cc1)CCc1ccc(NS(C)(=O)=O)cc1 [Dofetilide] | -1.01 | -4.06 | 7.17 | 7 | 7.94 |
| C[C@H]1C[C@@H]2[C@H]([C@@H](O)C[C@@]3(C)[C@H]2CC[C@]3(O)C(=O)CO)[C@@]2(C)C=CC(=O)C=C12 [Methylprednisolone] | 2.35 | 0.227 | 10.3 | -3.19 | 9.29 |
| CO[C@@H]1[C@H](N(C)C(=O)c2ccccc2)C[C@H]2O[C@]1(C)n1c3ccccc3c3c4c(c5c6ccccc6n2c5c31)C(=O)NC4 | -5.3 | -4.96 | 4.11 | 8.1 | 0.314 |
| Oc1c(Cl)cc(Cl)c(Cl)c1Cc1c(O)c(Cl)cc(Cl)c1Cl [Hexachlorophene] | 8.13 | -9.45 | -18.6 | -9.66 | -15.6 |
| c1cc(CN2CCCNCCNCCCNCC2)ccc1CN1CCCNCCNCCCNCC1 [Plerixafor (hydrochloride hydrate)] | 11.6 | -7.66 | -16 | -5.73 | -15.1 |
